Source: PubChem BioAssay
Shown are actives, neighbours in structure and some others; about 11% of the full set was active somewhere.
Pf growth 48h: Primary qHTS for delayed death inhibitors of the malarial parasite plastid, 48 hour incubation; P. falciparum luciferase growth in erythrocytes, 48 h; Potency, µM (highest dose often 28.7 µM), without a hit: top-dose activity change, negative = inhibition, hits mostly inhibitors; 310,000 tested, 5.9% active; AID 504832, 2011; also: % is scaled to controls: 0 for no effect and ±100 for the full control effect
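Firefly luciferase activity from engineered P. falciparum reports growth; inhibitors lower the luminescent signal. Cultures contained 2% hematocrit erythrocytes at 0.1% final parasitemia.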
NS1 inh: qHTS Assay for Inhibitors of Influenza NS1 Protein Function; Potency, µM (doses to about 46.1 µM), without a hit: top-dose activity, positive = more growth; 270,000 tested, 0.4% active; AID 2326, 2010; calls by dose curve; also: actives are rising curves; nearly all actives have a fitted effect of over 50% in size
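Growth recovery, yeast-based: influenza A NS1 expressed in S. cerevisiae causes slow growth, and suppressors are detected by OD600. The parent strain without NS1 is used as positive control.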
AMA1-RON2 inh: qHTS for Inhibitors of AMA1-RON; Towards Development of Antimalarial Drug Lead: Primary Screen. 360,000 tested, 0.2% active. AlphaScreen AMA1-biotinylated RON2 peptide binding. Potency, µM (doses to about 58.2 µM), for inactives: top-dose activity change, negative = inhibition, actives largely listed as inhibitors;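 also: 0% = vehicle wells and -100% = peptide control; nearly all actives have a fitted effect of over 45% in size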
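AMA1 (3D7) with his tag at 25 nM final met compounds first, then biotinylated RON2 peptide at 25 nM; detection used donor plus acceptor beads, 10 µg/mL apiece, read by AlphaScreen after 30 min at room temperature.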
Pf growth 96h: Primary qHTS for delayed death inhibitors of the malarial parasite plastid, 96 hour incubation; P. falciparum luciferase reporter growth, 96 h; AID 504834, 2011; 320,000 tested, 6.9% active; Potency, µM (highest dose often 28.7 µM), for inactives: at the highest dose activity change, negative = inhibition, usual class: inhibitors; also: % is scaled to controls: 0 for no effect and ±100 for the full control effect
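96 h incubation, 37 C, 5% CO2, of luciferase-reporter P. falciparum-infected RBCs (2% hematocrit, 0.05% parasitemia final) with test compounds; endpoint luminescence.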
Sm TGR block: qHTS Assay for the Inhibitors of Schistosoma Mansoni Peroxiredoxins; purified TGR, DTNB reduction, TNB absorbance 405 nm; Schistosoma mansoni thioredoxin glutathione reductase (TGR), Q962Y6; 360,000 tested, 3% active; Potency, µM (series often up to 114 µM), inactives show at the top dose activity change, negative = inhibition, hits mostly inhibitors; also: % is scaled to controls: 0 for no effect and ±100 for the full control effect; nearly all actives have a fitted effect of over 60% in size
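First, TGR (20 nM dispensed) and NADPH were mixed with compound. Second, a 15 min room-temperature incubation followed. Third, further NADPH and then DTNB were added to start the reaction. Finally, TNB absorbance was monitored kinetically.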
* hit, by the source's call; ? = inconclusive; / = no result given; [ ] = another dose, or the depositor's remark. Unless noted, calls follow the shape of the dose curve; as a rule, active = well fitted curve in the direction sought with a large enough effect; inconclusive = small, poorly fitted or top-dose-only effect, or another doubt; inactive = no such curve, though single readings can be large; an effect the other way counts as inactive or inconclusive. Potency is read from the fitted curve at half-maximal effect.

SMILES	Pf growth 48h	NS1 inh	AMA1-RON2 inh	Pf growth 96h	Sm TGR block
CC(C)(C)c1cc(CP(=O)(c2ccccc2)c2ccccc2)cc(C(C)(C)C)c1O	?	-26%	-3%	?	?
CC(=O)/C(N=Nc1cccc(C(F)(F)F)c1)=C(\C)O	-11%	/	13%	0%	4%
Cc1ccc(OCC(=O)NCc2ccco2)cc1C	13%	-7%[9.22 µM]	5%	62%	35µM*
CCCCOc1ccc(/C=C/C(=O)OCC(=O)N2CC(=O)Nc3ccccc32)cc1OCC	10µM*	7%	-9%	?	2%
NS(=O)(=O)c1ccc(CCNC(=O)C2CCCN(S(=O)(=O)c3cccnc3)C2)cc1 (stereo not given)	/	-4%	-1%	7.4µM*	-29%
CCOC(=O)c1c(NC(=O)CSc2nc3ccccc3c(=O)n2-c2ccc(F)cc2)sc(C(C)=O)c1C	4.1µM*	15%	0%	3.3µM*	3%
CC(=O)C1=CCC(c2cccc3ccccc23)N(S(=O)(=O)c2ccc(C)cc2)C1 (stereo not given)	/	/	7%	/	/
Cc1sc2nc(CN3CCCCC3)nc(Cl)c2c1C	6%	4%	11%	?	50µM*
CC(=O)c1ccc(OCC(O)CN2CCC(C)CC2)cc1 (stereo not given)	/	-8%	-1%	?	-2%
O=C(c1ccco1)N(CCC(c1ccccc1)c1ccco1)Cc1ccco1 (stereo not given)	?	7%	-24%	?	10µM*
O=C(O)C12C3CCC(O3)C1(C(=O)O)C1CCC2O1 (stereo not given)	/	/	-3%	/	/
CC1=CC(=NOC(=O)c2cccc([N+](=O)[O-])c2)C=C(C)C1=O	?	-13%	8%	/	2.8µM*
CN(C)C(=O)CN1CCN(C(=O)CCl)CC1	-19%	/	4%	?	45µM*
COCCCNCCOCCOc1ccccc1-c1ccccc1	-8%	?	-5%	?	1%
COc1cc2ncnc(NCc3ccc4c(c3)OCO4)c2cc1OC	12µM*	-1%	-7%	?	4%
Cc1cc(C)c(NC(=O)C(C)n2nnc3sc4c(c3c2=O)CCCC4)c(C)c1 (stereo not given)	/	/	/	/	0%
CCC(Oc1ccccc1)C(=O)Nc1ccc2oc(-c3ccc(OC)cc3)nc2c1 (stereo not given)	/	/	/	/	-1%
C=CCC1NS(=O)(=O)OCC1NC(=O)OCC(Cl)(Cl)Cl (stereo not given)	42%	18%	-5%	31%	-15%
CCCN1CC(C)C(OC(C)=O)(c2ccccc2)CC1C (stereo not given)	10%	5%	10%	-21%	-2%
CCOc1ccc2nc(SCC(=O)Nc3ccc(S(=O)(=O)N4CCCC4)cc3)c(C)cc2c1	?	-1%	-12%	?	2%
CCOC(=O)c1c(C)oc2nc(C)nc(NCCc3ccc(OCC)c(OCC)c3)c12	/	/	/	/	-12%
CC(C)C1=Nc2cccc3cccc(c23)N1	?	-29%	-6%	-18%	1%
O=C(NCC(c1ccco1)N1CCCC1)c1cc2ccccc2s1 (stereo not given)	2.6µM*	/	-1%	4.1µM*	-7%
COc1cccc(-c2c(C(=O)N/N=C/c3ccc(C)s3)nnn2-c2nonc2N)c1	10µM*	6%	13%	4.1µM*	-1%
Cc1cccc(NC(=O)CSc2nnc(NC(=O)c3ccco3)s2)c1	56%	/	0%	125%	5%
SMILES	Pf growth 48h	NS1 inh	AMA1-RON2 inh	Pf growth 96h	Sm TGR block
Cc1ccc(/C=N/NC(=O)c2ccc(-c3ccccc3)cc2)o1	?	-42%	19%	?	2%
CC(=O)Nc1cc(C(F)(F)F)ccc1Oc1cccc(Br)c1	?	-47%	14%	?	30%
O=C(Nc1nccs1)c1ccc(S(=O)(=O)N2CCOCC2)cc1	-7%	3%	9%	18%	6%
CC(C)C[C@H]1CN=C(N(C)C)N1CC(C)C	/	/	27%	/	/
Cc1ccc(S(=O)(=O)c2nc(C(C)(C)C)oc2N2CCOCC2)cc1	27%	-6%	-5%	/	1.1µM*
CC(/C=N/NC(=O)NC1CCCCC1)=C\c1ccccc1	10µM*	/	-23%	-5%	-1%
